From the supplement of paper PMC9950053 come the findings set out here.

Structures are written as SMILES. Counter-ions that a name gives are not always drawn.

The subject of the assay is Danio rerio larvae (5 dpf). Put plainly: combined upward orientation toward moving lines (periods 7-14) minus DMSO control (percentage points); higher = more orientation with moving lines than DMSO larvae. The note with it: 10 µM; exposure time: 3 h pre-incubation + 3 h imaging. Here is the method: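 Wild-type 5 dpf zebrafish larvae (n=48 per drug, 96-well plates, 28.5 °C) were exposed to Tocris FDA-approved library compounds at 10 µM (0.1% DMSO) for 3 h before and 3 h during imaging. Images were taken every 6 s during visual and acoustic stimuli, and larvae were tracked with Z-LaP Tracker. Each measure is the treated-group mean minus the DMSO control mean (n=844), in percentage points. This mapping covers compounds with 5-character plate codes.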
For the compound `COc1ccc(C(CN(C)C)C2(O)CCCCC2)cc1` (stereo unspecified) [Venlafaxine hydrochloride], the “combined upward orientation toward moving lines” value worked out at 0.349.
